A number with no mark means an inactive call. Records with an inconclusive call do not appear. Where a call stands in place of a potency, no number is given. Activity calls are given as the source filed them. Calls come from the whole dose curve.
Biological target: Acetylcholinesterase (Homo sapiens) (UniProt P22303)
Experiment: Acetylcholinesterase (AChE) small molecule antagonists: enzyme-based qHTS assay (AID 1347397); note: nearly all actives have a fitted effect of over 55% in size
Conditions: Potency: AChE enzyme activity inhibition; outcome: AChE enzyme activity inhibition; series mostly up to 115 µM
Outline: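 Recombinant human AChE, dispensed at 50 mU/mL, was preincubated with Tox21 10K compounds or DMSO vehicle for 30 min at room temperature. DTNB plus acetylthiocholine was then added, and thiocholine was measured colorimetrically after a further 10 min.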

Acetylcholinesterase (Homo sapiens), sequence (P22303 whole entry, looked up): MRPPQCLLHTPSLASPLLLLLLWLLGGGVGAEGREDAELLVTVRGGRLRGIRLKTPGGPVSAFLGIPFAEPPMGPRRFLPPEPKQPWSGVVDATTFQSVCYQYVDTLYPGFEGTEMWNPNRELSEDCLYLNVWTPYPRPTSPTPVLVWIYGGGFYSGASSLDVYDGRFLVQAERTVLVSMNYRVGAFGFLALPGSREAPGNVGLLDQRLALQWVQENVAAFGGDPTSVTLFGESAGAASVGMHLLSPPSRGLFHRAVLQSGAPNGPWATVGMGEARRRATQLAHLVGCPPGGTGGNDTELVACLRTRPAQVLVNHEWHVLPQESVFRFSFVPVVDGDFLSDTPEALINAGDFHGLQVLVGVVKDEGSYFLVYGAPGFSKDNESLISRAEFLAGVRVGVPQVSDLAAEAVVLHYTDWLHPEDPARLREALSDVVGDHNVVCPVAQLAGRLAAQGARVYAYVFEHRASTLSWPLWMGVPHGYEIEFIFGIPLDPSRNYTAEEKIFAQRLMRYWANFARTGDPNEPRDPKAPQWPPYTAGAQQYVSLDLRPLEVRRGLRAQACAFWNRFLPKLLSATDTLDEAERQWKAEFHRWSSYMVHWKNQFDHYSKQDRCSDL

SMILES | Potency | activity change, negative = inhibition
O=C1OCCN1/N=C/c1ccc([N+](=O)[O-])o1 | inactive | 
CC(C)C(C)(C)C(C)(C)C(C)(C)S | inactive | 
O=C(O)C[C@H](NC(=O)OCc1ccccc1)C(=O)O | inactive | 
CC(=O)Oc1ccc2c(c1)CC[C@@H]1[C@@H]2CC[C@]2(C)[C@@H](O)CC[C@@H]12 | inactive | 
OC12N=C(c3ccccc3)SC1Cc1cc(Cl)ccc12 (stereo not given) | inactive | 
ONc1ccccc1 | inactive | 
CCCCCC1C(=O)CCC1CC(=O)OC (stereo not given) | inactive | 
CC1(C)O[C@@H]2C[C@H]3[C@@H]4CCC5=CC(=O)C=C[C@]5(C)[C@@]4(F)[C@@H](O)C[C@]3(C)[C@]2(C(=O)CO)O1 | inactive | 
CC(COC(C)(C)C)OCCCO (stereo not given) | inactive | 
O=C(O)c1ccc(Cl)cc1Cl | inactive | 
Cc1cc(C(C)(C)C)c(O)c(C)c1Cn1c(=O)n(Cc2c(C)cc(C(C)(C)C)c(O)c2C)c(=O)n(Cc2c(C)cc(C(C)(C)C)c(O)c2C)c1=O | inactive | 
CC(C)CCCC(C)CCCC(C)CCCCC(C)CCCC(C)CCCC(C)C (stereo not given) | inactive | 
Cc1c(-c2cccnc2)c2ccccc2n1CCCCC(=O)O | inactive | 
CCS(=O)(=O)c1ccc(OC)c(C(=O)OC)c1 | inactive | 
CCCCCCCCCCCC(=O)N(CC)CC | inactive | 
C=Cc1ccc(O)c(OC)c1 | inactive | 
Nc1ncnc(Nc2ccccc2)n1 | inactive | 
CCC(Cl)CC(Cl)C(Cl)C(Cl)C(Cl)C(C)Cl (stereo not given) |  | -3.68% [at 23.6 µM]
CCCOCCOCCO | inactive | 
CC(C)(C)C(=O)NCCCC(=O)O | inactive | 

SMILES | Potency | activity change, negative = inhibition
CCC(C)c1nccnc1OC (stereo not given) | inactive | 
NCCNCCO | inactive | 
O=C1c2ccccc2Cc2ccccc21 | inactive | 
O=C(O)CCCCC(=O)O | inactive | 
CC(C)[C@H]1CC[C@@H](C)CC1=O | inactive | 
C=C(C)c1cccc(C(=C)C)c1 | inactive | 
CCCCCCCCCCCC(=O)OC[C@@H](O)[C@H]1OC[C@H](OCCO)[C@H]1OCCO | inactive | 
CCCS(=O)c1ccc2nc(NC(=O)OC)[nH]c2c1 (stereo not given) | inactive | 
C=Cc1ccccc1 | inactive | 
CCCCOC(=O)c1ccccc1C(=O)OCC(CC)CCCC (stereo not given) | inactive | 
CN=C(NC#N)NCCSCc1nc[nH]c1C | inactive | 
C[C@@H](O)C(=O)O | inactive | 
Cc1cc(=O)[nH]c(C(C)C)n1 | inactive | 
COCC(=O)O | inactive | 
CC(=O)[O][Al][O]C(C)=O | inactive | 
CCCCCCCCC1CO1 (stereo not given) | inactive | 
Cc1ccccc1C(N)=O | inactive | 
Cc1cccc(C)c1NC(=O)CN1CCN(CCCC(c2ccc(F)cc2)c2ccc(F)cc2)CC1 | inactive | 
CC(=O)Oc1cccc(O)c1 | inactive | 
O=C(O)CCNC(=O)c1ccc(N=Nc2ccc(O)c(C(=O)O)c2)cc1 | inactive | 

Biological target: Acetylcholinesterase (Homo sapiens) (UniProt P22303)
Experiment: Acetylcholinesterase (AChE) small molecule antagonists: fluorescence cell-based qHTS assay (AID 1347398); note: nearly all actives have a fitted effect of over 50% in size
Conditions: SH-SY5Y cells; Potency: AChE activity; outcome: AChE activity; series mostly up to 115 µM
Outline: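 Human SH-SY5Y cells were plated overnight at 37 C, exposed to compound for 30 min at 37 C, 5% CO2, then given acetylthiocholine plus Thiolite Green for 40 min at room temperature; thiocholine fluorescence (Ex/Em 490/520 nm) reports endogenous AChE activity.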

SMILES | Potency | activity change, negative = inhibition
O=C1OCCN1/N=C/c1ccc([N+](=O)[O-])o1 | inactive | 
CC(C)C(C)(C)C(C)(C)C(C)(C)S | inactive | 
O=C(O)C[C@H](NC(=O)OCc1ccccc1)C(=O)O | inactive | 
CC(=O)Oc1ccc2c(c1)CC[C@@H]1[C@@H]2CC[C@]2(C)[C@@H](O)CC[C@@H]12 | inactive | 
OC12N=C(c3ccccc3)SC1Cc1cc(Cl)ccc12 (stereo not given) | inactive | 
ONc1ccccc1 | inactive | 
CCCCCC1C(=O)CCC1CC(=O)OC (stereo not given) | inactive | 
CC1(C)O[C@@H]2C[C@H]3[C@@H]4CCC5=CC(=O)C=C[C@]5(C)[C@@]4(F)[C@@H](O)C[C@]3(C)[C@]2(C(=O)CO)O1 | inactive | 
CC(COC(C)(C)C)OCCCO (stereo not given) | inactive | 
O=C(O)c1ccc(Cl)cc1Cl | inactive | 
Cc1cc(C(C)(C)C)c(O)c(C)c1Cn1c(=O)n(Cc2c(C)cc(C(C)(C)C)c(O)c2C)c(=O)n(Cc2c(C)cc(C(C)(C)C)c(O)c2C)c1=O | inactive | 
CC(C)CCCC(C)CCCC(C)CCCCC(C)CCCC(C)CCCC(C)C (stereo not given) | inactive | 
Cc1c(-c2cccnc2)c2ccccc2n1CCCCC(=O)O | inactive | 
CCS(=O)(=O)c1ccc(OC)c(C(=O)OC)c1 | inactive | 
CCCCCCCCCCCC(=O)N(CC)CC | inactive | 
C=Cc1ccc(O)c(OC)c1 | inactive | 
Nc1ncnc(Nc2ccccc2)n1 | inactive | 
CCC(Cl)CC(Cl)C(Cl)C(Cl)C(Cl)C(C)Cl (stereo not given) |  | 0.856% [at 23.8 µM]
CCCOCCOCCO | inactive | 
CC(C)(C)C(=O)NCCCC(=O)O | inactive | 

SMILES | Potency | activity change, negative = inhibition
CCC(C)c1nccnc1OC (stereo not given) | inactive | 
NCCNCCO | inactive | 
O=C1c2ccccc2Cc2ccccc21 | inactive | 
O=C(O)CCCCC(=O)O | inactive | 
CC(C)[C@H]1CC[C@@H](C)CC1=O | inactive | 
C=C(C)c1cccc(C(=C)C)c1 | inactive | 
CCCCCCCCCCCC(=O)OC[C@@H](O)[C@H]1OC[C@H](OCCO)[C@H]1OCCO | inactive | 
CCCS(=O)c1ccc2nc(NC(=O)OC)[nH]c2c1 (stereo not given) | inactive | 
C=Cc1ccccc1 | inactive | 
CCCCOC(=O)c1ccccc1C(=O)OCC(CC)CCCC (stereo not given) | inactive | 
CN=C(NC#N)NCCSCc1nc[nH]c1C | inactive | 
C[C@@H](O)C(=O)O | inactive | 
Cc1cc(=O)[nH]c(C(C)C)n1 | inactive | 
COCC(=O)O | inactive | 
CC(=O)[O][Al][O]C(C)=O | inactive | 
CCCCCCCCC1CO1 (stereo not given) | inactive | 
Cc1ccccc1C(N)=O | inactive | 
Cc1cccc(C)c1NC(=O)CN1CCN(CCCC(c2ccc(F)cc2)c2ccc(F)cc2)CC1 | inactive | 
CC(=O)Oc1cccc(O)c1 | inactive | 
O=C(O)CCNC(=O)c1ccc(N=Nc2ccc(O)c(C(=O)O)c2)cc1 | inactive | 

Reference: PubChem BioAssay (Tox21)
